Bioassay records as filed in PubChem.
HSF1 inhib: HSF1 inhibitors in luciferase reporter cells, primary screen, cell-based, NIH3T3, luminescence. activity change, negative = inhibition, % at 7.5 µM (by protocol). NIH3T3-HGL HSE-luciferase, MG132-induced, luminescence 8 h; hits give low values. 300,000 tested, 0.77% active. AID 2098, 2009;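 active = more than half of replicate wells show activity change below -50%, luminescence cut by over half; inconclusive = some wells, but at most half, below -50%; inactive = no replicate well below -50%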;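 also: luciferase reports HSF-1 transcriptional activity via heat shock element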
STAT1 blocker: STAT1 signaling inhibitors, primary screen, cell-based, HTS, luciferase reporter; NIH 3T3 STAT1-luciferase reporter, IFN-gamma, luminescence; inhibition, % at 5.5 µM; 200,000 tested, 0.35% active; AID 920, 2007;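 active = inhibition above a set limit, the mean inhibition across all tested compounds plus 3 SD, cut at about 34% in these data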
HSP90 refold inh: HSP90 inhibitors, primary screen, cell lysate, luminescence; Heat shock protein HSP 90 (rabbit reticulocyte lysate; luciferase refolding); Rabbit reticulocyte lysate, luciferase refolding luminescence, 3 h; inhibition, % at 5.6 µM; 290,000 tested, 0.91% active; AID 1789, 2009;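 active = inhibition above the screen-wide mean plus 3 SD, computed separately per campaign, cut at about 16% in these data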;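 also: inhibitors lower the luminescence because luciferase stays unfolded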
PPC-1+TRAIL kill: compounds killing PPC-1 cancer cells with TRAIL present, primary screen, TRAIL potentiator project, ATPLite luminescence, uHTS; PPC-1 cells + TRAIL, ATPLite viability luminescence; cell killing (% activity), % at 4 µM or 5 µM; 220,000 tested, 0.41% active; AID 1443, 2008;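 active = cell killing above 50% in the first pass at 4 µM, then a duplicate retest at 5 µM averaging 50% or more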
STAT3 inh-1: IL-6 driven STAT3 reporter inhibitors, primary screen, U3A cells, luciferase, luminescence, MLSCN library; 190,000 tested, 0.89% active; inhibition, % at 5.5 µM; IL-6 STAT3-luciferase reporter; host cell line lacks STAT1;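 active = inhibition above the mean inhibition across all screened compounds plus 3 SD, cut at about 44% in these data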
C8 TRAIL sens: viability loss with TRAIL in NB7+C8 cells, primary screen, TRAIL sensitizer project, cell-based, ATPlite luminescence; 360,000 tested, 1% active; inhibition (viability loss, TRAIL sensitization), % at 10 µM; AID 624354, 2012;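 active = compounds causing at least 50% loss of cell viability in the single-dose screen, relative to plate controls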
STAT3 inh-2: STAT3 reporter inhibitors, retest of hits, confirmation, U3A cells, luciferase, luminescence. AID 1265, 2008. 1,200 tested, 45% active. inhibition, % at 5.7 µM. shares compounds with STAT3 inh-1. IL-6 STAT3 luciferase reporter; cell line lacks STAT1;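 active = inhibition above the hit cutoff computed for the primary STAT3 screen, cut at about 44% in these data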
NFkB inh 2: NF-kB reporter inhibitors in human cells, confirmation, counter-screen for STAT3 inhibitor project, cell-based, HEK293T, luciferase, TNF-alpha stimulus; shares compounds with STAT3 inh-1; TNF-alpha induced; inhibition, % at 5.7 µM; 1,200 tested, 36% active; AID 1308, 2008;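 active = inhibition above the mean of solvent-only control wells plus 3 SD, cutoff set per campaign, cut at about 13% in these data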
STAT1 inh 2: STAT1 reporter inhibitors, IFN-gamma induced, confirmation, counter-screen for STAT3 inhibitor project, cell-based, NIH 3T3, luciferase luminescence | shares compounds with STAT3 inh-1 | 1,200 tested, 27% active | AID 1317, 2008 | inhibition, % at 5.7 µM | NIH 3T3 STAT1-luciferase reporter;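 active = inhibition above the mean plus 3 SD of solvent-only control wells, limit set per screening run, cut at about 16% in these data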
Of the large screens only hits and unclear results are named; the others gave an inactive call (follow-up assays come after a bar, where shown). Sampled rows, rich in hits. Any-hit rate of the full collection: about 2.4%.

COc1ccc(C(=O)NC(Nc2ccc(C)cc2)C(Cl)(Cl)Cl)cc1 (stereo not given)	none
CC(C)c1ccc(NC(=O)C2CCCCC2C(=O)O)cc1 (stereo not given)	STAT3 inh-1 50 | STAT3 inh-2 inactive | NFkB inh 2 inactive | STAT1 inh 2 inactive
COc1cccc(C2CC(OCCF)=CC(=O)O2)c1 (stereo not given)	none (no result: HSF1 inhib, STAT1 blocker, HSP90 refold inh, PPC-1+TRAIL kill, STAT3 inh-1)
COc1ccc(NC(NC(=O)c2ccc(OC)cc2)C(Cl)(Cl)Cl)cc1 (stereo not given)	STAT3 inh-1 50 | STAT3 inh-2 inactive | NFkB inh 2 inactive | STAT1 inh 2 inactive
Cc1ccc2nc(-c3ccc(F)cc3)c(CC3CCCCC3)n2c1	none (no result: HSF1 inhib, STAT1 blocker, HSP90 refold inh, PPC-1+TRAIL kill, STAT3 inh-1)
CCOc1cccc2cc(-c3cn4cc(C)ccc4n3)c(=O)oc12	STAT3 inh-1 69, C8 TRAIL sens 66 | STAT3 inh-2 inactive | NFkB inh 2 inactive | STAT1 inh 2 inactive
NS(=O)(=O)c1ccc(CCNC(=O)c2ccncc2)cc1	none (no result: STAT1 blocker, PPC-1+TRAIL kill, STAT3 inh-1)
CC(C=NNc1ccc([N+](=O)[O-])cn1)=Cc1ccccc1	none (no result: HSF1 inhib, STAT1 blocker, HSP90 refold inh, PPC-1+TRAIL kill, STAT3 inh-1)
O=C1NC[C@H](CCCCN2C[C@@H](Cc3ccccc3)N(CC3CCCCC3)C(=O)C2=O)N(CCC2CCCCC2)C1=O	none (no result: HSF1 inhib, STAT1 blocker, HSP90 refold inh, PPC-1+TRAIL kill, STAT3 inh-1)
CCc1nnc(NC(=O)c2cccc(OC)c2)s1	none
Cc1c(C(=O)Nc2ccc(Cl)cc2)c2ccccn2c1CCc1ccncc1	none
CN1CCN(c2ncnc3c2cnn3-c2ccc(Cl)cc2)CC1	HSF1 inhib inconclusive, HSP90 refold inh 42, STAT3 inh-1 53 | STAT3 inh-2 inactive | NFkB inh 2 inactive | STAT1 inh 2 inactive
CC(C)(C)C1C/C(=C/c2ccccn2)C(=O)/C(=C/c2ccccn2)C1 (stereo not given)	STAT3 inh-1 48 | STAT3 inh-2 inactive | NFkB inh 2 52 | STAT1 inh 2 inactive
O=C(COC(=O)C1CCN(S(=O)(=O)c2ccc3c(c2)OCCO3)CC1)Nc1cccc2ccccc12	none
COC(=O)C1(C(=O)OC)C2CCCCC2N(S(=O)(=O)c2ccc(C)cc2)[C@@H]1CC(C)=O (stereo not given in full)	none (no result: HSF1 inhib, STAT1 blocker, HSP90 refold inh, PPC-1+TRAIL kill, STAT3 inh-1)
O=C(O)c1cccc(NC(=O)c2ccc(S(=O)(=O)c3ccccc3)cc2)c1	none
O=C(/C=C/c1ccc(Cl)cc1)Nc1nccs1	STAT3 inh-1 44 | STAT3 inh-2 inactive | NFkB inh 2 inactive | STAT1 inh 2 inactive
Fc1ccc(NC(=S)Nc2ccc(Cl)cc2Cl)cc1	STAT3 inh-1 44 (no result: C8 TRAIL sens) | STAT3 inh-2 inactive | NFkB inh 2 inactive | STAT1 inh 2 inactive
Cc1ccc(Cn2ncc3c(N4CCN(c5ccc(C)cc5)CC4)ncnc32)cc1	STAT3 inh-1 69 | STAT3 inh-2 63 | NFkB inh 2 20 | STAT1 inh 2 inactive
CCCCOc1ccc(Br)cc1CSC(=N)N	STAT3 inh-1 58 | STAT3 inh-2 71 | NFkB inh 2 25 | STAT1 inh 2 21
Cn1c(N)c(C(=O)CSc2nc3ccccc3c(=O)n2Cc2ccccc2)c(=O)n(C)c1=O	none (no result: STAT1 blocker, STAT3 inh-1)
COc1cccc(Cn2c(C(C)n3c(C)nc4ccccc43)nc3ccccc32)c1 (stereo not given)	none (no result: HSF1 inhib, STAT1 blocker, HSP90 refold inh, PPC-1+TRAIL kill, STAT3 inh-1)
C=C[C@]1(C)C=C2C(=O)C[C@H]3C(C)(C)CCC[C@]3(C(=O)O)[C@@]2(O)CC1	none (no result: HSF1 inhib, STAT1 blocker, HSP90 refold inh, PPC-1+TRAIL kill, STAT3 inh-1)
CCC(c1nnnn1-c1ccc2c(c1)OCCO2)N1CCc2ccccc2C1 (stereo not given)	none (no result: HSF1 inhib, STAT1 blocker, HSP90 refold inh, PPC-1+TRAIL kill, STAT3 inh-1)
CC1(C(=O)O)CCCN1C(=O)c1cc2ccccc2s1 (stereo not given)	none (no result: HSF1 inhib, STAT1 blocker, HSP90 refold inh, PPC-1+TRAIL kill, STAT3 inh-1)
CC1Cc2cc(-c3csc(NC(=O)Cc4cccs4)n3)ccc2N1S(C)(=O)=O (stereo not given)	STAT3 inh-1 79 | STAT3 inh-2 79 | NFkB inh 2 29 | STAT1 inh 2 inactive
C(=N\Nc1nc2ccccc2[nH]1)/c1c[nH]c2ccccc12	none
COc1cccc(-c2nnc(-c3ccc(C)o3)o2)c1	STAT3 inh-1 55, C8 TRAIL sens 58 | STAT3 inh-2 inactive | NFkB inh 2 inactive | STAT1 inh 2 inactive
Cc1oc(-c2ccc(Cl)cc2)nc1CN1CCCC(C(=O)N2CCN(C(=O)c3ccco3)CC2)C1 (stereo not given)	STAT3 inh-1 79 | STAT3 inh-2 72 | NFkB inh 2 26 | STAT1 inh 2 inactive
O=c1oc2ccccc2cc1-c1nc2c(s1)CCCC2	STAT3 inh-1 74, C8 TRAIL sens 63 | STAT3 inh-2 48 | NFkB inh 2 31 | STAT1 inh 2 inactive
CC(=O)C1=CCC(c2ccc(C)cc2)N(S(=O)(=O)c2ccc(Cl)cc2)C1 (stereo not given)	none (no result: HSF1 inhib, STAT1 blocker, HSP90 refold inh, PPC-1+TRAIL kill, STAT3 inh-1)
O=C(CSc1nnc(-c2c[nH]c3ccccc23)o1)N1c2ccccc2CCc2ccccc21	STAT3 inh-1 49 | STAT3 inh-2 inactive | NFkB inh 2 inactive | STAT1 inh 2 inactive
Cc1cc(N2CCN(c3nc4ccccc4s3)CC2)n2ncnc2n1	STAT3 inh-1 83 | STAT3 inh-2 73 | NFkB inh 2 25 | STAT1 inh 2 30
O=C(Nc1cccc(F)c1)c1c(F)c(F)c(F)c(F)c1F	none
O=C(Nc1ccccc1)Nc1ncc([N+](=O)[O-])s1	STAT3 inh-1 54, C8 TRAIL sens 55 | STAT3 inh-2 inactive | NFkB inh 2 inactive | STAT1 inh 2 inactive
CS(=O)(=O)N1CCc2cc(-c3csc(NC(=O)Cc4ccccc4)n3)ccc21	STAT3 inh-1 53 | STAT3 inh-2 46 | NFkB inh 2 inactive | STAT1 inh 2 inactive
O=c1c2ccccc2nc(N/N=C/c2ccc(O)cc2)n1O	STAT3 inh-1 52, C8 TRAIL sens 62 | STAT3 inh-2 inactive | NFkB inh 2 16 | STAT1 inh 2 34
CC(=O)c1c(C)[nH]c(C(=O)OCc2ccc(F)cc2Cl)c1C	STAT3 inh-1 48 | STAT3 inh-2 54 | NFkB inh 2 inactive | STAT1 inh 2 inactive
O=C(Nc1nc(-c2ccccc2)cs1)c1ccc(S(=O)(=O)N2CCc3ccccc32)cc1	none
CC(C)NC(=O)C1(C)CCN1C(=O)c1ccc(F)c(Cl)c1 (stereo not given)	none (no result: HSF1 inhib, STAT1 blocker, HSP90 refold inh, PPC-1+TRAIL kill, STAT3 inh-1)
Cc1cc(C(=O)CSc2nnc(-c3cccs3)o2)c(C)n1-c1ccccc1	HSF1 inhib -73, STAT3 inh-1 47 | STAT3 inh-2 inactive | NFkB inh 2 17 | STAT1 inh 2 inactive
